# Laboratory results taken from article PMC7862700, “An all-to-all approach to the identification of sequence-specific readers for epigenetic DNA modifications on cytosine”.
# Columns and labels:
# Experiment in all cases: DAPPL (digital affinity profiling via proximity ligation, sequencing); 10 mM Tris-HCl pH 7.5, 50 mM NaCl, 1 mM DTT, 4% glycerol, room temperature, 30 min; GST-TFs on glutathione beads, 16-mer random dsDNA library, 0.1% formaldehyde crosslink after washing; high values mean tight binding
# FLI1 = biological target: T1, FLI1 (Homo sapiens, UniProt Q01543 1-452); settings: protein: recombinant; tags: N-terminal GST; dsDNA, one strand shown
# T1 sequence: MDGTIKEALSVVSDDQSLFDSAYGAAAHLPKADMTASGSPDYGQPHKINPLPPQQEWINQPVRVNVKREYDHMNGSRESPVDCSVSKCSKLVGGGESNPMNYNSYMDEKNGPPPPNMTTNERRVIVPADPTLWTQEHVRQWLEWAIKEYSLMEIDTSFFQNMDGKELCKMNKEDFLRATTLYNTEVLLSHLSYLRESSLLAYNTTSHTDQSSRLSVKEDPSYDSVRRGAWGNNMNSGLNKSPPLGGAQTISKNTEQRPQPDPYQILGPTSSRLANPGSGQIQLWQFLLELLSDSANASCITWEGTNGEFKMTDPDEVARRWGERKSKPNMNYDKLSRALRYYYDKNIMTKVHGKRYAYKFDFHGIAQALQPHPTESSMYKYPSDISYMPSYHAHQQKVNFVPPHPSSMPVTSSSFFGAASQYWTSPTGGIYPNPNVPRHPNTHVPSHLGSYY
# How it was run: (§1)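 Pools of DNA-barcoded human transcription factors, expressed in yeast as GST fusions on glutathione beads and combined with a tag-only sample, were incubated with 200 nmole of a 16-mer random double-stranded DNA library. Incubation took 30 min at room temperature in Tris/NaCl/DTT/glycerol buffer and was followed by washing, 0.1% formaldehyde crosslinking, proximity ligation (BsaI/T4 ligase, 1 h, 37 °C), PCR amplification and sequencing on an Illumina NextSeq500. Binding signal is the ratio of a hexamer's read frequency for a factor to its frequency for the tag-only sample.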
# ELK1 = biological target: T2, ELK1 (Homo sapiens, UniProt P19419 1-428); settings: protein: recombinant; tags: N-terminal GST; dsDNA, one strand shown
# T2 sequence: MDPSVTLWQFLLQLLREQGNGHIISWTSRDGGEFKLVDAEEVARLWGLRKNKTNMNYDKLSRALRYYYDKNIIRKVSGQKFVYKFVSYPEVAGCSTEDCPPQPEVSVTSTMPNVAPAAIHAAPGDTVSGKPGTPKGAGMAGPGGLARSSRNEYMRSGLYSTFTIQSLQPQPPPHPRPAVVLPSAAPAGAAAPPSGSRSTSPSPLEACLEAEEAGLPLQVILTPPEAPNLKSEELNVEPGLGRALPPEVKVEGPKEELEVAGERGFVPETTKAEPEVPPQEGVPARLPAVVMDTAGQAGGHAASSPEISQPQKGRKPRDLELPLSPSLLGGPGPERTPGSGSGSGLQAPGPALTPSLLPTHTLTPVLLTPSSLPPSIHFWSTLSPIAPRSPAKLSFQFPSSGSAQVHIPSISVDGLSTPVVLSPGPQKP
# How it was run: as §1
# GABPA = biological target: T3, GABPA (Homo sapiens, UniProt Q06546 1-454); settings: protein: recombinant; tags: N-terminal GST; dsDNA, one strand shown
# T3 sequence: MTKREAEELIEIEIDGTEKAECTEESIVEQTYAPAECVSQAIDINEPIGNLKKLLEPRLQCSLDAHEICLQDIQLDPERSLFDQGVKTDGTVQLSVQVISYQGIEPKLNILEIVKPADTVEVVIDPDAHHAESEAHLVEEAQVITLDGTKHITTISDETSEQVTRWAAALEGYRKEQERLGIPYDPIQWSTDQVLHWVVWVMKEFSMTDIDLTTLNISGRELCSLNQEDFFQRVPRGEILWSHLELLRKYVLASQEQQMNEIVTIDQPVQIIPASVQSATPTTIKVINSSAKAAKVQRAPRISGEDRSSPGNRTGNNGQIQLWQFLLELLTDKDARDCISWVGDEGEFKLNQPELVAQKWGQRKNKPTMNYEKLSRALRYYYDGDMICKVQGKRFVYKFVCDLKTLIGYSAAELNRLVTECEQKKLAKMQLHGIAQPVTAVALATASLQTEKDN
# How it was run: as §1
# ERG = biological target: T4, ERG (Homo sapiens, UniProt P11308 1-479); settings: protein: recombinant; tags: N-terminal GST; dsDNA, one strand shown
# T4 sequence: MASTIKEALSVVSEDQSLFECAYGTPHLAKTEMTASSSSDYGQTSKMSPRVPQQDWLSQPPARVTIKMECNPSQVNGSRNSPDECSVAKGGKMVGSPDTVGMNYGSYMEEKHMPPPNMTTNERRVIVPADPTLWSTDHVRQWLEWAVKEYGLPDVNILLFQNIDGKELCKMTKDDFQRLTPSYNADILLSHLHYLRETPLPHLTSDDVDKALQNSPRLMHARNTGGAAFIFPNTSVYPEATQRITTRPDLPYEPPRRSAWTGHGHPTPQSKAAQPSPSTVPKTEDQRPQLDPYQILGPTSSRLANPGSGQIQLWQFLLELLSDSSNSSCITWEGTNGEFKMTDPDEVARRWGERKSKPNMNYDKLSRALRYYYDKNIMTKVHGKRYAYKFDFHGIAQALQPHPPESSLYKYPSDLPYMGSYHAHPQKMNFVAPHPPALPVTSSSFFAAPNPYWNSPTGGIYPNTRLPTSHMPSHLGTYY
# How it was run: as §1
# ELF1 = ELF1 (Homo sapiens, UniProt P32519 1-619); settings: protein: recombinant; tags: N-terminal GST; dsDNA, one strand shown
# Sequence of ELF1 (P32519 whole entry): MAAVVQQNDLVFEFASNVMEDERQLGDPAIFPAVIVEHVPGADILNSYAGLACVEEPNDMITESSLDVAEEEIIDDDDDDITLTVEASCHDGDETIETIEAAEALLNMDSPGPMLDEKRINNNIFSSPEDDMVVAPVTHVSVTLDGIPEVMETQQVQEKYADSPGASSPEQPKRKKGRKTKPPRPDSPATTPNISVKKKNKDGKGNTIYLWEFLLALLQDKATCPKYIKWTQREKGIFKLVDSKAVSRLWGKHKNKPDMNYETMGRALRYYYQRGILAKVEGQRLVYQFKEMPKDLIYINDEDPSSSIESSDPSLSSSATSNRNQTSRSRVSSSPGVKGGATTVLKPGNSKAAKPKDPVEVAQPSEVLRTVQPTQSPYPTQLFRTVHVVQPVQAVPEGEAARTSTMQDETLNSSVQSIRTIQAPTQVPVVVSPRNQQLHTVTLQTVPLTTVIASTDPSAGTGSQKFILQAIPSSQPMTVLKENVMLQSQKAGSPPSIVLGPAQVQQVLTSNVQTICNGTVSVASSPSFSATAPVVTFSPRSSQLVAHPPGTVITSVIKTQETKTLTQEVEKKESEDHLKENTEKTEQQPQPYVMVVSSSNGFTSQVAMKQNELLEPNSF
# How it was run: as §1
# EHF = biological target: T5, EHF (Homo sapiens, UniProt Q9NZC4 1-300); settings: protein: recombinant; tags: N-terminal GST; dsDNA, one strand shown
# T5 sequence: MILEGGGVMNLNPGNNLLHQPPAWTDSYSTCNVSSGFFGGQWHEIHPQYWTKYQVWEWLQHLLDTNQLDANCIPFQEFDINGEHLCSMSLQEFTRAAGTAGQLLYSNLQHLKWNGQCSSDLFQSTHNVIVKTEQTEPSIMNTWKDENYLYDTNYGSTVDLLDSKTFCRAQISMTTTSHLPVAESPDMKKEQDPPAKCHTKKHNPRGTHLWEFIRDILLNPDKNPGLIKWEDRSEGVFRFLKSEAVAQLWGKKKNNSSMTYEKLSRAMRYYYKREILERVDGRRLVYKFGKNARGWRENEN
# How it was run: as §1
# SPI1 = SPI1 (Homo sapiens, UniProt P17947 1-270); settings: protein: recombinant; tags: N-terminal GST; dsDNA, one strand shown
# How it was run: as §1
# SPIB = SPIB (Homo sapiens, UniProt Q01892 1-262); settings: protein: recombinant; tags: N-terminal GST; dsDNA, one strand shown
# Sequence of SPIB (Q01892 whole entry): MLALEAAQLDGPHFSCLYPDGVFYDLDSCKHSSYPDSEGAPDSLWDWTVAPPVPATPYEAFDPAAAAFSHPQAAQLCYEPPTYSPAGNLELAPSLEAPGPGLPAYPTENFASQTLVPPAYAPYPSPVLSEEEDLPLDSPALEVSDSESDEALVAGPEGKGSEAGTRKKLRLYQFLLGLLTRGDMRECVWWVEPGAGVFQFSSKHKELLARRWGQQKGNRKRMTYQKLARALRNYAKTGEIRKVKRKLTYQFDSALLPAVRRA
# How it was run: as §1
# ELK3 = biological target: T6, ELK3 (Homo sapiens, UniProt P41970 1-407); settings: protein: recombinant; tags: N-terminal GST; dsDNA, one strand shown
# T6 sequence: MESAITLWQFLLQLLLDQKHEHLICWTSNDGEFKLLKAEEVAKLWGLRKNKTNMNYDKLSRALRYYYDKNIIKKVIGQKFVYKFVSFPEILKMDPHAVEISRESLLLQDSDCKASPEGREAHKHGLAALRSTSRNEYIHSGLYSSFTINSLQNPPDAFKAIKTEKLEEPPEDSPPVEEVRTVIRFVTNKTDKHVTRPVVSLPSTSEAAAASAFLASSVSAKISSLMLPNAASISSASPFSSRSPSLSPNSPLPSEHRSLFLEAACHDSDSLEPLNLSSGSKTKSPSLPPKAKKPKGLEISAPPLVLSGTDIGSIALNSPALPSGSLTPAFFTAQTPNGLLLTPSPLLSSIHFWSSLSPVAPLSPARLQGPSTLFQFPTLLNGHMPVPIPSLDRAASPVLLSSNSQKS
# How it was run: as §1
# FEV = biological target: T7, FEV (Homo sapiens, UniProt Q99581 1-238); settings: protein: recombinant; tags: N-terminal GST; dsDNA, one strand shown
# T7 sequence: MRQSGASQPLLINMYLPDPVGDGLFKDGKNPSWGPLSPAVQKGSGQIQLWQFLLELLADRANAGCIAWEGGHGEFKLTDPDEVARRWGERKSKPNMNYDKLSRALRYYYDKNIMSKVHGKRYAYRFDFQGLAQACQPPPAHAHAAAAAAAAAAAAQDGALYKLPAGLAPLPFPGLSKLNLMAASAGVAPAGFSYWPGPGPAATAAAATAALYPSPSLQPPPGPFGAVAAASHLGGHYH
# How it was run: as §1
# ETV5 = ETV5 (Homo sapiens, UniProt P41161 1-510); settings: protein: recombinant; tags: N-terminal GST; dsDNA, one strand shown
# Sequence of ETV5 (P41161 whole entry): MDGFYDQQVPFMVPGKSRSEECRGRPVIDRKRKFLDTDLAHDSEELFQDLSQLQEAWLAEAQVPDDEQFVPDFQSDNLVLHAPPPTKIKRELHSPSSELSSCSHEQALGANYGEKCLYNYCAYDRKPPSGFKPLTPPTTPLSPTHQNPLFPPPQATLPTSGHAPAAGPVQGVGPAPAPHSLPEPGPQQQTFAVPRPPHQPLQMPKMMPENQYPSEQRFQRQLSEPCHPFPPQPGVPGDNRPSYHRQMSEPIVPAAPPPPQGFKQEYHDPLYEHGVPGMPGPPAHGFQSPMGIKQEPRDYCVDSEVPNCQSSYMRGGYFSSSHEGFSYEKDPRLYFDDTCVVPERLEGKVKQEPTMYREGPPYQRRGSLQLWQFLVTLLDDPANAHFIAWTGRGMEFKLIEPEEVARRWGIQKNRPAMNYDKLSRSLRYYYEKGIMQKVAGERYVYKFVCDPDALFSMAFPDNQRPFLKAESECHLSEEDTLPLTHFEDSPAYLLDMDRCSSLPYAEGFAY
# How it was run: as §1
# HSF1 = HSF1 (Homo sapiens, UniProt Q00613 1-529); settings: protein: recombinant; tags: N-terminal GST; chain copies: 3; dsDNA, one strand shown
# Sequence of HSF1 (Q00613 whole entry): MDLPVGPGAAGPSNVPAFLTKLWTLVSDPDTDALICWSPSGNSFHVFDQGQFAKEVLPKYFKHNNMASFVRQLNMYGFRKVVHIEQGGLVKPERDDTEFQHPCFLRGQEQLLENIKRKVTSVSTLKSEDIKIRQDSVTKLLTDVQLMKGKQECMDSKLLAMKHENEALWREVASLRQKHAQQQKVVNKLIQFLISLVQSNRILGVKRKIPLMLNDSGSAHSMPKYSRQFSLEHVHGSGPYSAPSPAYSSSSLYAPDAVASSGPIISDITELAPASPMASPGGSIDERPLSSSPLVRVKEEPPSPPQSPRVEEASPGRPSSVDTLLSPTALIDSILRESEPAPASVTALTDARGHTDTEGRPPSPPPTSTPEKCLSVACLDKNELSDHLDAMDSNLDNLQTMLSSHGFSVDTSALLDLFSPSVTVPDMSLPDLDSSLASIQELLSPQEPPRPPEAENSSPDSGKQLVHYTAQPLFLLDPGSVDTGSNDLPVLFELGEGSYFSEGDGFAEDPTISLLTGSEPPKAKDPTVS
# How it was run: as §1
# SPIC = biological target: T8, SPIC (Homo sapiens, UniProt Q8N5J4 1-248); settings: protein: recombinant; tags: N-terminal GST; dsDNA, one strand shown
# T8 sequence: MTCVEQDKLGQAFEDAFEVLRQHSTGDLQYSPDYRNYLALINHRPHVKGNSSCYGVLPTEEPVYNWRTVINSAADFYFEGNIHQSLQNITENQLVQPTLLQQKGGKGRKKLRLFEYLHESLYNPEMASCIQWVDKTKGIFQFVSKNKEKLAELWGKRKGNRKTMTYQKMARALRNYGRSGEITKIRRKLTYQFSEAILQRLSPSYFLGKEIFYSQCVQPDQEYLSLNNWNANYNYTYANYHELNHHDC
# How it was run: as §1
# ELF4 = ELF4 (Homo sapiens, UniProt Q99607 1-663); settings: protein: recombinant; tags: N-terminal GST; dsDNA, one strand shown
# Sequence of ELF4 (Q99607 whole entry): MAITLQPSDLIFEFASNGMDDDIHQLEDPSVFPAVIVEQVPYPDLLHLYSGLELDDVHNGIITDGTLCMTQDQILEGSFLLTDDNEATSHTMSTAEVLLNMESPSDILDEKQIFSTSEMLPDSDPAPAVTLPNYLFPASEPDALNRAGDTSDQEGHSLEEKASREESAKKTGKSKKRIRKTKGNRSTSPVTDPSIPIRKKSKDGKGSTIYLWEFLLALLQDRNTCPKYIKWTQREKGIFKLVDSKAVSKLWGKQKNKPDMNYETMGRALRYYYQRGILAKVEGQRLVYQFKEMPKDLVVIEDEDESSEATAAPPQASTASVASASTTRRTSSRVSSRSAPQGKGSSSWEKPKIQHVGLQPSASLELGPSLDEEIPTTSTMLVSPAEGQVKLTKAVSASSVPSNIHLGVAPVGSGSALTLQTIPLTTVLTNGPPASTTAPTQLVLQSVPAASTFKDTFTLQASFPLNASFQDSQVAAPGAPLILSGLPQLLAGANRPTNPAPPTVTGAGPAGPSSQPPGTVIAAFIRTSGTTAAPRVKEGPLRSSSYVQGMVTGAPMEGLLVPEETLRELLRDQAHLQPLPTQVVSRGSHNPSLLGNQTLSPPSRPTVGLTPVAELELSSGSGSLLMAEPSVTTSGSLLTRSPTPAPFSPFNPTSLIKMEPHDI
# How it was run: as §1
# ELK4 = biological target: T9, ELK4 (Homo sapiens, UniProt P28324-2 1-405); settings: protein: recombinant; tags: N-terminal GST; dsDNA, one strand shown
# T9 sequence: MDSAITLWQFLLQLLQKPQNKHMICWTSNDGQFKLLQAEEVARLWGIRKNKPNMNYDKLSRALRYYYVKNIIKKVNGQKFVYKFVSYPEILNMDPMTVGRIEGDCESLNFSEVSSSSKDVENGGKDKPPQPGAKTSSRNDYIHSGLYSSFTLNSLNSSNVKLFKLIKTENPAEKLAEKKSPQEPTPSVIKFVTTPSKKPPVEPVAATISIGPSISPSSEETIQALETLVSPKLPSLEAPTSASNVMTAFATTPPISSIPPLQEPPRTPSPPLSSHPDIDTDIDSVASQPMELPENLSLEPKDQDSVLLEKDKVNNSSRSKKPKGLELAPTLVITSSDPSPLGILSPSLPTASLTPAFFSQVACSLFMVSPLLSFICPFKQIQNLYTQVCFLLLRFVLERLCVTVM
# How it was run: as §1
# ETV2 = biological target: T10, ETV2 (Homo sapiens, UniProt O00321 1-342); settings: protein: recombinant; tags: N-terminal GST; dsDNA, one strand shown
# T10 sequence: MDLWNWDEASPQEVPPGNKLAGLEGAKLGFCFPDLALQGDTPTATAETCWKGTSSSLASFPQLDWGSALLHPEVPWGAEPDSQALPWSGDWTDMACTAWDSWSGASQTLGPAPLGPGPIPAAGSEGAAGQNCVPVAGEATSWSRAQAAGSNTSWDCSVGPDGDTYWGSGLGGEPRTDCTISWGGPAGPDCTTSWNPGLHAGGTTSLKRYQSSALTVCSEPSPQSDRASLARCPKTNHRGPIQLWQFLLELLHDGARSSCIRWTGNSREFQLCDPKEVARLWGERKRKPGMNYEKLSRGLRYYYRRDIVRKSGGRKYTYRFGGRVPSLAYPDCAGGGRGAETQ
# How it was run: as §1
# ELF3 = biological target: T11, ELF3 (Homo sapiens, UniProt P78545 1-371); settings: protein: recombinant; tags: N-terminal GST; dsDNA, one strand shown
# T11 sequence: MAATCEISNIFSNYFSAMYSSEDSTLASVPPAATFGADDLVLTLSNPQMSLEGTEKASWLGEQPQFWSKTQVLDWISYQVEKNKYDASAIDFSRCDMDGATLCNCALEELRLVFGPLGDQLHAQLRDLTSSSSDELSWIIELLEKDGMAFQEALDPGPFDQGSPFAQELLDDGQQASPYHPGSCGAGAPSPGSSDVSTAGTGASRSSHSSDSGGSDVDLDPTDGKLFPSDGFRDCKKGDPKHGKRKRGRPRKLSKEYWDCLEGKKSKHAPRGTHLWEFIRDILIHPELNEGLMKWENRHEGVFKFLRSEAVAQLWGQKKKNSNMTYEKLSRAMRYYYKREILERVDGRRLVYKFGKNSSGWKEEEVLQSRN
# How it was run: as §1
# CRX = CRX (Homo sapiens, UniProt O43186 1-299); settings: protein: recombinant; tags: N-terminal GST; dsDNA, one strand shown
# Sequence of CRX (O43186 whole entry): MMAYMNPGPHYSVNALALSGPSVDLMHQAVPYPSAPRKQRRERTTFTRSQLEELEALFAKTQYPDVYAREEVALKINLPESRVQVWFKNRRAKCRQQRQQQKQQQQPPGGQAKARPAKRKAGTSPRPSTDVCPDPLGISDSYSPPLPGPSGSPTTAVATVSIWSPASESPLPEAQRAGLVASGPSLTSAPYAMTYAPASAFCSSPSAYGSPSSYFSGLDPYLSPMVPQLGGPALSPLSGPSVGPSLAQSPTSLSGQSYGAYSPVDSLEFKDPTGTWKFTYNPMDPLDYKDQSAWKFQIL
# How it was run: as §1
# ETV1 = ETV1 (Homo sapiens, UniProt P50549 1-477); settings: protein: recombinant; tags: N-terminal GST; dsDNA, one strand shown
# Sequence of ETV1 (P50549 whole entry): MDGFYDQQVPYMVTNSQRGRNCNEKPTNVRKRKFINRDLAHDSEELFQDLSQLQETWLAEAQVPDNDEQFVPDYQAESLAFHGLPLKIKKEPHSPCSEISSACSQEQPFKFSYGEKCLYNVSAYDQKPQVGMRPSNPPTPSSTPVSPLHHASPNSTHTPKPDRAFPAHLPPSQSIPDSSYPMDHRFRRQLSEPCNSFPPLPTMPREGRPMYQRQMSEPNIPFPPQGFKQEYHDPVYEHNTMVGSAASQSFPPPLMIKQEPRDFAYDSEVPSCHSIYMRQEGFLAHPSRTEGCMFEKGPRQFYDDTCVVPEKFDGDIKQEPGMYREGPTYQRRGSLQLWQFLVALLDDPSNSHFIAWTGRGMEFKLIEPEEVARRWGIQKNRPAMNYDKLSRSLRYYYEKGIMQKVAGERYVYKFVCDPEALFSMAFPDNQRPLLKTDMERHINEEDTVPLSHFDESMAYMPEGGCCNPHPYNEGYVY
# How it was run: as §1
sequence,measurement,setting,value
GCACTA,binding signal,FLI1,"1.18 fold enrichment (6-mer frequency, TF over GST control)"
same,binding signal,ELK1,"1.2 fold enrichment (6-mer frequency, TF over GST control)"
same,binding signal,GABPA,"1.23 fold enrichment (6-mer frequency, TF over GST control)"
same,binding signal,ERG,"1.11 fold enrichment (6-mer frequency, TF over GST control)"
same,binding signal,ELF1,"1.16 fold enrichment (6-mer frequency, TF over GST control)"
same,binding signal,EHF,"1.21 fold enrichment (6-mer frequency, TF over GST control)"
same,binding signal,SPI1,"1.19 fold enrichment (6-mer frequency, TF over GST control)"
same,binding signal,SPIB,"1.3 fold enrichment (6-mer frequency, TF over GST control)"
same,binding signal,ELK3,"1.23 fold enrichment (6-mer frequency, TF over GST control)"
same,binding signal,FEV,"1.19 fold enrichment (6-mer frequency, TF over GST control)"
same,binding signal,ETV5,"1.13 fold enrichment (6-mer frequency, TF over GST control)"
same,binding signal,HSF1,"1.11 fold enrichment (6-mer frequency, TF over GST control)"
same,binding signal,SPIC,"1.12 fold enrichment (6-mer frequency, TF over GST control)"
same,binding signal,ELF4,"1.27 fold enrichment (6-mer frequency, TF over GST control)"
same,binding signal,ELK4,"1.13 fold enrichment (6-mer frequency, TF over GST control)"
same,binding signal,ETV2,"1.22 fold enrichment (6-mer frequency, TF over GST control)"
same,binding signal,ELF3,"1.29 fold enrichment (6-mer frequency, TF over GST control)"
same,binding signal,CRX,"1.17 fold enrichment (6-mer frequency, TF over GST control)"
same,binding signal,ETV1,"1.15 fold enrichment (6-mer frequency, TF over GST control)"
